High-throughput results deposited in PubChem by National Center for Advancing Translational Sciences (NCATS).
FBPA Giardia inh – Giardia lamblia aldolase inhibition; A8B2U2; purified Giardia FBPA; Potency, µM (series often up to 59.6 µM), without a hit: at the highest dose activity, negative = inhibition, actives largely listed as inhibitors; 0.71% of 290,000 active; AID 2451; note: nearly all actives have a fitted effect of over 55% in size
Target sequence (A8B2U2 whole entry, looked up): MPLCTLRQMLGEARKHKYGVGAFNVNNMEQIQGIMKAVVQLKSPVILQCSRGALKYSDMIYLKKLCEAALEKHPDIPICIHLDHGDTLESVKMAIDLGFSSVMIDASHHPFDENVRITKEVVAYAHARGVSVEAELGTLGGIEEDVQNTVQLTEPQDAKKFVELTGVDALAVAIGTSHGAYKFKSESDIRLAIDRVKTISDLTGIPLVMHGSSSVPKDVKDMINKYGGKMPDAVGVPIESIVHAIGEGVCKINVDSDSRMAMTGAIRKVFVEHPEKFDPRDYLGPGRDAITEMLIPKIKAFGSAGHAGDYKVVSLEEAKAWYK
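40 nM FBPA preincubated 10 min at RT with compound (up to 57.5 uM final), then substrate plus GAPDH/TPI/NAD/arsenate coupling and diaphorase/resazurin added. Fluorescence read after 20 min at RT, 525/598 nm.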
RE007 growth inh – less growth of the S. pombe RE007 Vpr strain | S. pombe RE007 Vpr strain, BacTiter-Glo ATP luminescence, 24 h | Potency, µM (titrated, usually from 92.2 µM), inactives show at the top dose activity change, negative = less growth, most hits filed as inhibitors | 0.21% of 360,000 active | AID 651644; active = well fitted falling curve with a large enough effect; inconclusive = small, poorly fitted or top-dose-only effect; inactive = no such curve, though single readings can be large or run the other way; note: nearly all actives have a fitted effect of over 50% in size
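Fission yeast strain RE007, carrying one chromosomally integrated HIV-1 vpr copy, was seeded at OD 0.01 in PMG+AL medium with 23 nL pinned compound. After 24 h at 30 °C and 99% humidity, viability was read by BacTiter-Glo luminescence.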
AmpC detergent – inhibitors of E. coli AmpC beta-lactamase with detergent; P00811; AmpC hydrolysis of nitrocefin, absorbance 480 nm, 0.01% Triton; Potency, µM (series often up to 114 µM), for inactives: at the top dose activity change, negative = inhibition, actives largely listed as inhibitors; 0.041% of 370,000 active; AID 485294;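 note: 0% = no-compound wells and -100% = no-enzyme wells; nearly all actives have a fitted effect of over 25% in size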
Target sequence (P00811 whole entry, looked up): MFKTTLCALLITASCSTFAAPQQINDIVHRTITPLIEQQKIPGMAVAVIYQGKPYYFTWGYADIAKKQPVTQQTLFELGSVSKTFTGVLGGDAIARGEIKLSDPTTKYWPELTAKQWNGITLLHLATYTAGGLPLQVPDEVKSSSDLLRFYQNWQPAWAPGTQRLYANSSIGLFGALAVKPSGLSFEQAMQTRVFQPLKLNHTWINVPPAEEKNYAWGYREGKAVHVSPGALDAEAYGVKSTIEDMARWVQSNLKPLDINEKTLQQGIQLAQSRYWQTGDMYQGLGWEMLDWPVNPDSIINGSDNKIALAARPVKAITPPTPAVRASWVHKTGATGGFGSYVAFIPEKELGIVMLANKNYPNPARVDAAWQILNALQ
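AmpC (5.3 nM in the dispensed reagent) in 20 mM phosphate pH 7.0 with 0.01% (detergent screen) or 0.0001% Triton X-100 was preincubated with compounds for 15 min at room temperature. Nitrocefin was then added from an 800 uM solution, and hydrolysis was followed at 480 nm.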
Sm TGR block – S. mansoni TGR enzyme inhibition; Potency, µM (doses to about 114 µM), for inactives: at the highest dose activity change, negative = inhibition, most hits filed as inhibitors; purified TGR, DTNB reduction, TNB absorbance 405 nm; 3% of 360,000 active; AID 485364; note: nearly all actives have a fitted effect of over 60% in size
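TGR 20 nM + NADPH 100 uM (dispensed conc.), cpd preinc 15 min RT; start with NADPH (500 uM addition) then DTNB (15 mM addition). Kinetic TNB absorbance, 405 nm filter. Four-parameter Hill fit across titration.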
AmpC inh no detg – AmpC beta-lactamase inhibition without detergent | P00811 | AmpC nitrocefin hydrolysis, absorbance 480 nm, 0.0001% Triton | Potency, µM (doses to about 57.1 µM), without a hit: at the top dose activity change, negative = inhibition, most hits filed as inhibitors | 0.52% of 330,000 active;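 note: plate controls were no compound for no effect and no enzyme for full effect; nearly all actives have a fitted effect of over 20% in size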
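AmpC (5.3 nM in the dispensed reagent) in 20 mM phosphate pH 7.0 with 0.01% (detergent screen) or 0.0001% Triton X-100 was preincubated with compounds for 15 min at room temperature. Nitrocefin was then added from an 800 uM solution, and hydrolysis was followed at 480 nm.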
* = called active by the depositor; u = inconclusive; x = not tested or not shown; [ ] = remark or other dose. In the library only some 3.4% were active in any assay of this set; here they are far more common. Unless noted, calls come from the whole dose curve; as a rule, active = well fitted curve in the direction sought with a large enough effect; inconclusive = small, poorly fitted or top-dose-only effect, or another doubt; inactive = no such curve, though single readings can be large; an effect the other way counts as inactive or inconclusive. Unless noted, % is set by controls: 0 for no effect and ±100 for the full control effect; potency is the fitted concentration of half-maximal effect.

SMILES | FBPA Giardia inh | RE007 growth inh | AmpC detergent | Sm TGR block | AmpC inh no detg
CCS(=O)(=O)n1nc(-c2ccco2)nc1SC | 28µM* | -23% | -13% | u | x
CCCC(=O)Nc1ccc2c(c1)C(=O)NC2=O | -7% | 8% | -16% | 0% | 45µM*
COc1ccc(-n2c(CN3CCC(C(N)=O)CC3)nc3ccc([N+](=O)[O-])cc3c2=O)c(OC)c1 | -12% | 8% | -2% | 45µM* | -40%
O=C(c1ccc(CS(=O)(=O)c2ccc(Br)cc2)o1)N1CCC2(CC1)OCCO2 | -2% | -8% | -6% | 35µM* | -15%
COc1ccc2cc(C3C(C#N)=C(N)OC(C)=C3C(C)=O)c(Cl)nc2c1 (centres undefined) | u | -13% | 5% | -3% | -21%
CCc1cccc(N(C(=O)c2csnn2)C(C(=O)NC2CCCCC2)c2cccnc2)c1 (centres undefined) | x | 59% | 2% | 5% | -2%
COCCN1CCn2c(nc3cc([N+](=O)[O-])ccc32)C1 | -3% | -8% | -3% | 40µM* | -15%
CC(=O)c1cc(NC(=O)c2ccc(C)cc2)c(=O)oc1C | 0% | -17% | -5% | 40µM* | -24%
CC1(C)CC(=O)c2c(oc3cc(O)c(O)cc23)C1 | 3.2µM* | -4% | -7% | u | -32%
Cc1ccc(/C=C/c2nc3ccccc3[nH]2)cc1 | x | x | 2% | -6% | x
N#C/C(=C\c1ccc(Sc2ccc(Cl)cc2)o1)c1nc2ccccc2[nH]1 | -22% | 0% | -14% | -16% | 28µM*
O=C(/C=C/c1ccco1)NCc1ccccn1 | -16% | -7% | -3% | 3.5µM* | 0%
N#Cc1c(N2CCNCC2)nc(-c2ccco2)c2c1CCCC2 | 2% | 3% | 9% | 7% | -16%
COc1ccccc1CNC(=O)Cn1nc(C)c([N+](=O)[O-])c1C | x | 9% | x | x | x
C/C=C\C=C/C(=O)Nc1cccc(C2=NOC3(C2)C[C@@H](C(N)=O)N(C(=O)COc2ccc(Cl)cc2)C3)c1 (some centres undefined) | -13% | -12% | -3% | 3.2µM* | 114%
CC(=O)N(CCC(c1ccccc1)c1ccco1)Cc1cccs1 (centres undefined) | 15% | -6% | -1% | 11µM* | -10%
N#Cc1ccc2c(c1)C[C@]1(CCCCN3C(=O)c4ccccc4C3=O)Oc3c(c(=O)oc4ccc(F)cc34)C2O1 | -5%[12.9 µM] | x | 1%[22.9 µM] | 3%[22.9 µM] | -23%[11.4 µM]
O=C(O)c1cccnc1SC1CC(=O)N(c2cccc3ccccc23)C1=O (centres undefined) | 2% | x | 1% | u | -13%
Oc1c(Cl)cc(Cl)cc1C=Nc1ccccc1N1CCCC1 | u | x | u | 16µM* | -20%
O=c1[nH]c2cc3c(cc2cc1CN(Cc1nnnn1C1CCCC1)C1CCCC1)OCCO3 | -5% | 10% | -2% | 50µM* | -18%
O=C(CCNS(=O)(=O)c1cccc2nonc12)NC1CCCCC1 | 5% | -5% | 1% | -10% | -16%
O=C(Cn1cnc2scc(-c3ccccc3)c2c1=O)NCc1ccco1 | -1% | 4% | -7% | x | -31%
C/C(=N/NC(=O)CNC(=O)/C=C/c1ccco1)c1ccc(Cl)cc1 | -2% | -2% | -1% | 8.9µM* | -2%
O=C1c2ccccc2-c2onc3c(Oc4ccccc4)cc(O)c1c23 | -24% | x | -10% | 45µM* | -46%
Cc1ccc(-n2cc(C(=O)Oc3ccc(F)cc3)c3ccccc3c2=O)cc1 | x | x | -1% | 35µM* | x
SMILES | FBPA Giardia inh | RE007 growth inh | AmpC detergent | Sm TGR block | AmpC inh no detg
COc1cc(CN2CCN(S(=O)(=O)c3ccc(F)cc3)CC2)cc(OC)c1OC | u | -12% | -6% | -3%[11.4 µM] | 41%
CCOC(=O)c1ccc(NC(=O)CN2C(=O)c3cccnc3Oc3ccc(Cl)cc32)cc1 | x | x | -2% | -6% | x
CCCCCNC(=O)Cc1cc(=O)[nH]c(=O)[nH]1 | 3% | 7% | u | -4% | 50µM*
COC(=O)N1C(=O)[C@](c2ccccc2)(C2CCCC2)N1C(=O)OC | 11% | -9% | 8% | 20µM* | 33%
O=C(O)c1cc([N+](=O)[O-])c(Sc2nc3ccccc3[nH]2)c([N+](=O)[O-])c1 | -4% | 6% | u | 1.8µM* | -17%
O=C(COc1ccccc1)N/N=C/c1sc(=O)n(Cc2cccc(C(=O)O)c2)c1Cl | 9% | 6% | 0% | 35µM* | -33%
O=S(=O)(/N=C/c1c(O)ccc2ccccc12)c1ccccc1 | u | -24% | 3% | 40µM* | -25%
O=C(CSc1nc2ccccc2s1)NNC(=S)Nc1ccc(Cl)cc1 | 28% | 19% | -15% | -7% | -32%
O=S(=O)(c1cc(Cl)ccc1Cl)n1nnc2ccccc21 | 18% | -6% | -15% | -2%[11.4 µM] | -11%
Cc1ccc(C2=NOC(=O)/C2=C\C=C\c2ccccc2)cc1 | -14% | 35% | -12% | u | 32µM*
COc1cc(/C=C2/C(=O)N(c3ccc(C)c(C)c3)N=C2C)cc([N+](=O)[O-])c1O | 1% | -13% | -14% | -2% | -21%
CC(C)c1ccc(CN(C(=O)/C=C/c2ccco2)C2CCS(=O)(=O)C2)cc1 (centres undefined) | -1% | 5% | -5% | 3.5µM* | 49%
Cn1cnnc1SCC(=O)N1N=C(c2ccc(Cl)cc2)CC1c1ccco1 (centres undefined) | 7% | 11% | -6% | 32µM* | 106%
Cc1ccc(NC(=O)c2nc(S(=O)(=O)Cc3ccccc3C)ncc2Cl)cc1C | -6% | 4% | -6% | 11µM* | -38%
CCOc1ccccc1CNC(=O)C1CCN(S(=O)(=O)c2ccc3[nH]c(=O)ccc3c2)CC1 | x | x | 1% | 8% | x
COc1ccc(S(=O)(=O)Cc2ccc(C(=O)N3CCOCC3)o2)cc1 | 8% | 11% | u | 28µM* | -2%
Cc1ccc(NC(=O)Cn2ccc([N+](=O)[O-])n2)cc1Cl | 1% | -19% | u | 3% | -18%
NS(=O)(=O)c1ccc(NS(=O)(=O)c2ccc(NC(=O)c3ccc(-c4ccccc4)cc3)cc2)cc1 | -8% | -7% | -12% | -23% | 11µM*
Oc1ccc(-c2c(C3=CCCCC3)sc3ccccc23)cc1 | 24% | -20% | u | 79µM* | -37%
COc1ccc(N=Cc2nc(-c3ccccc3)oc2OC(=O)c2ccccc2)cc1 | -4% | -17% | u | -27% | -21%
Cn1nc(-c2ccccc2)nc1-c1ccccc1 | x | -4% | -8% | -1% | -9%
CCCn1c(NCc2ccco2)nc2ccccc21 | 1% | -6% | -1% | -1% | -38%
CC1=C([N+](=O)[O-])C(c2ccccc2)C2=C(N1)c1ccccc1C2=O (centres undefined) | -16% | -3% | 4% | 14µM* | -42%
O=C(NCc1cccnc1)c1ccc2c(c1)C(=O)N(Cc1ccccc1)C2=O | x | 13% | 1% | 7% | 39%
C=CCn1c(SCC(=O)N2CCOCC2)nc2sc(C)c(C)c2c1=O | 5% | -11% | -11% | 7% | 36%
O=C(/C=C/NNC(=O)c1ccccc1)c1ccccc1 | u | -7% | -13% | 0% | -37%
